Experimental findings from PubChem BioAssay are described below.

Assay [1] is described as follows: inhibitors of PAF-induced NFkB signaling in CF airway cells, dose response, cell-based, uHTS hits, panel, cytotoxicity readout (AID 624344). As to conditions: CF bronchial epithelial cells, PAF-induced NFkB reporter inhibition, with PAF, run 1; at 79 µM (top of the series) unless noted.
Experiment in assay [2]: as above
The conditions noted are these: CF bronchial epithelial cells, PAF-induced NFkB reporter inhibition, with PAF, run 2; at 79 µM (top of the series) unless noted.

`COc1ccc(C2=Nn3c(nnc3-c3ccccc3OC)SC2)cc1OC1CCOC1` (stereo not given): the inhibition in assay [1] and in assay [2] was 92.2% throughout.

Take `Cc1ccc2nc(SCC(=O)Nc3cc(C(F)(F)F)ccc3N3CCOCC3)[nH]c2c1`: the values for the inhibition in assay [1] and in assay [2] were 81.3% and 48.5%, respectively.

Turning to `CCOC(=O)c1ccc(NC(=O)Nc2nncs2)cc1`, the inhibition in assay [1] amounted to 83.2%; in assay [2], 111%.

For `OCCN1CCN(c2ncnc3ccc(Br)cc23)CC1`, the inhibition came to 95.4% in assay [1] and 107% in assay [2].

For the compound `CCN1CCN(Cc2ccc(NC(=O)c3ccc(C)c(NC(=O)c4ccno4)c3)cc2C(F)(F)F)CC1`, the inhibition in assay [1] is 105%; in assay [2], 83.4%.

Consider `Cc1cccc(NS(=O)(=O)c2ccc(-c3cnc(C4CC4)o3)cc2)c1C`, for which the inhibition turned out to be 105% in assay [1] and 107% in assay [2].

Take `CCOc1ccccc1N1CCN(C(=O)c2cc(-c3cc(OC)ccc3OC)nc3ccccc23)CC1`: the inhibition in assay [1] turned out to be 107%; in assay [2], 104%.

With `C=CCN(CC=C)c1ncnc2[nH]ncc12`, the inhibition in assay [1] came to 99.9%; in assay [2], 109%.

For the compound `N#Cc1ccsc1NC(=O)c1ccc(Cl)c([N+](=O)[O-])c1`, the inhibition was 74% in assay [1] and 101% in assay [2].

Consider `CC(=O)OCCCNc1cc(Sc2ccc(Cl)cc2)c2nonc2c1[N+](=O)[O-]`, for which the inhibition in assay [1] was determined as 100%; in assay [2], 113%.

Regarding `Cn1c(SC2=CS(=O)(=O)c3ccccc32)nc2ccccc21`, the inhibition in assay [1] worked out at 101%; in assay [2], 102%.

Take `CCc1cc(-c2[nH]ncc2-c2ccc(OC)cc2)c(O)cc1O`: the inhibition in assay [1] was 115%; in assay [2], 104%.

As to `COc1ccc(N(CCCN2C(=O)c3cccc4cccc(c34)C2=O)C(=O)c2ccncc2)cc1`, the inhibition in assay [1] was 5.78%; in assay [2] it was 45.8%.

On to `CCOc1cccc(-c2nnc3sc(C4CCCCC4)nn23)c1`, for which the figures for the inhibition in assay [1] and in assay [2] were 102% and 116%, respectively.

On to `Cc1ccc(NC(=O)Nc2cccc([N+](=O)[O-])c2)cc1F`, for which the inhibition in assay [1] worked out at 102%; in assay [2], 113%.

As to `Cc1ccc(N(C)C(=O)c2cc(S(=O)(=O)N3CCCCC3)c[nH]2)cc1`, the values for the inhibition in assay [1] and in assay [2] were 93.5% and 79%, respectively.

As for `COc1cc2c(c(OC)c1OC)-c1ccc(SC)c(=O)cc1C(NC(=O)C(F)(F)F)CC2` (stereo not given), the inhibition in assay [1] was found to be 72.8%; in assay [2], 79%.

With `C=C1C(=O)C23C(O)C1CCC2C12COC3(O)C(O)C1C(C)(C)CCC2O` (stereo not given), the inhibition in assay [1] was found to be 87.7%; in assay [2], 76.9%.

On to `Cc1c(-c2ccccc2)oc2c(C(=O)N3CCN(c4ccc([N+](=O)[O-])cc4)CC3)cccc2c1=O`, for which the inhibition is 105% in assay [1] and 93.8% in assay [2].

With `COc1ccc(OC)c(Nc2ncnc3ccc(Br)cc23)c1`, the inhibition in assay [1] worked out at 98.3%; in assay [2], 97.5%.

For `Cc1cccc(NC(=O)Nc2ccc(C#N)cc2)n1`, the inhibition in assay [1] amounted to 103%; in assay [2], 113%.

As to `O=c1[nH]nc(Sc2ncnc3sccc23)n1CCc1ccccc1`, the inhibition in assay [1] stood at 100%; in assay [2], 105%.

As for `CCOc1ccc(C(C(=O)NC2CCCC2)N(C(=O)c2snc(C(N)=O)c2N)c2cccc(O)c2)cc1` (stereo not given), the inhibition was 105% in assay [1] and 96.6% in assay [2].

As for `COc1ccc(-c2cn[nH]c2-c2ccc(OCc3ccccc3F)cc2O)cc1OC`, the inhibition came out at 113% in assay [1] and 98.3% in assay [2].

For the compound `CC(=O)Nc1ccc(-c2ccnc3c2CC(C(=O)NCc2ccco2)O3)cc1` (stereo not given), the inhibition in assay [1] is 70%; in assay [2], 78%.

Take `CC(=O)NC(CC(C)C)C(=O)NC(Cc1ccccc1)C(=O)CCl` (stereo not given): the values for the inhibition in assay [1] and in assay [2] were 97.3% and 104%, respectively.

Take `O=C(Nc1cccc(-c2cnc3ccccc3n2)c1)c1cccc(NC(=O)c2ccco2)c1`: the inhibition in assay [1] came to 98.6%; in assay [2], 96.6%.

In the case of `Cc1nn(-c2cccc(Cl)c2)c2nc(C(F)(F)F)[nH]c(=O)c12`, the inhibition amounted to 96% in assay [1] and 79.8% in assay [2].

With `O=C(c1ccccc1)C1OC1C(=O)c1ccccc1` (stereo not given), the values for the inhibition in assay [1] and in assay [2] were 101% and 109%, respectively.

As for `CC(C)(C)C(=O)/C(=C/c1ccncc1)n1cncn1`, the values for the inhibition in assay [1] and in assay [2] were 98.3% and 102%, respectively.

In the case of `CCc1nc(Cl)c(C#N)c2c1CCCC2`, the inhibition in assay [1] was found to be 112%; in assay [2], 105%.

Regarding `COc1ccc(-c2cn[nH]c2-c2ccc(OCc3ccccc3)cc2O)cc1`, the inhibition in assay [1] was found to be 99.8%; in assay [2] it was 114%.

As to `O=C(Nc1ccncc1)c1c(Cl)cccc1Cl`, the figures for the inhibition in assay [1] and in assay [2] were 112% and 101%, respectively.

In the case of `CCOC(=O)N1CCC(NC(=O)c2ccc3c(c2)N=C(C)c2c(C)ccc(C)c2S3)CC1`, the figures for the inhibition in assay [1] and in assay [2] were 92.2% and 115%, respectively.

Take `Cc1ccc(-n2nnnc2Sc2ccc(S(=O)(=O)NCCN(C)C)cc2[N+](=O)[O-])cc1`: the inhibition in assay [1] was 104%; in assay [2], 114%.

As to `COc1cc(NC(=O)c2cc3ccccc3cc2OC)ccc1NC(=O)c1cccs1`, the inhibition in assay [1] was determined as 98.1%; in assay [2], 107%.

Consider `O=C1Cc2c([nH]c3ccc(Br)cc23)-c2ccccc2N1`, for which the values for the inhibition in assay [1] and in assay [2] were 94.6% and 80.1%, respectively.

As to `Cc1ccc(-c2c(C#N)c(N)n3c(nc4ccccc43)c2C#N)cc1`, the inhibition was 109% [at 39.5 µM] in assay [1] and 50.7% in assay [2].

As to `CCc1cc(SC#N)cc(C)c1NC(=O)CCl`, the results for the inhibition in assay [1] and in assay [2] were 107% and 99.9%, respectively.

On to `Cc1c(C(=O)OC2CCCC2)[nH]c2c1C(=O)CC(c1ccco1)C2` (stereo not given), for which the results for the inhibition in assay [1] and in assay [2] were 29% and 115%, respectively.

Consider `Nc1ncnc(N2CCc3ccccc32)c1[N+](=O)[O-]`, for which the inhibition in assay [1] is 115%; in assay [2] it was 103%.

Take `CCOc1cc2c(cc1O)C(=NOC)CC1C2CCC2(C)C(O)CCC12` (stereo not given): the inhibition in assay [1] was 74%; in assay [2], 94.3%.

Turning to `CN(C)/C=C/C(=O)c1ccc2noc(-c3ccccc3)c2c1`, the figures for the inhibition in assay [1] and in assay [2] were 118% and 105%, respectively.

Take `COc1ccc(-n2nc(C(=O)NCC(=O)Nc3cc(OC)c(OC)c(OC)c3)c3ccccc3c2=O)cc1Cl`: the inhibition in assay [1] is 96.2%; in assay [2] it was 95.1%.

Take `Clc1ccccc1C1=Nn2c(nnc2-c2ccncc2)SC1`: the inhibition in assay [1] amounted to 109%; in assay [2], 100%.

What is called inhibition is the relative decrease from the control value, in per cent.
